The values that follow come from PubChem BioAssay AID434973 (Sanford-Burnham Center for Chemical Genomics, 2010).

Molecules are shown by their SMILES. In all, about 330,000 compounds went through this assay and about 4,900 (1.5%) were called active. The list comes from a sample in which actives are over-represented; it also holds similar structures and randomly drawn compounds. Values without a mark were called inactive.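 Rule for the calls: active = inhibition above about 50% at the single test dose (limit read from the data); inactive = the rest.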

The target in the assay is Sentrin-specific protease 7 (Homo sapiens) (UniProt Q9BQF6). Nature of the assay: blockers of human SENP7 peptidase activity – biochemical, luminescence, uHTS, primary screen (AID 434973).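 Note: plate controls were DMSO with enzyme for no effect and no enzyme buffer wells for full effect.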 Conditions: recombinant SENP7, Z-RLRGG-aminoluciferin luminescence, 40 min; at 5 µM; active compounds read high.
In general, inhibition refers to the change of the read-out against control, counted positive when it falls. Regarding `Cc1ccc(C(=O)N/C(=C/c2cccnc2)C(=O)O)cc1`, the inhibition was -9.12%.

Regarding `O=C(c1ccc(F)cc1)n1c(=S)nc2ccccn21`, the inhibition is 96.3% (active).

`O=C(Cc1csc(Nc2nc(=S)[nH]c3ccccc23)n1)NCCCN1CCN(c2cccc(Cl)c2)CC1`: the inhibition was 6.52%.

In the case of `CCCCSCCCNC(=O)C1CCC(CNS(=O)(=O)c2ccc(NC(C)=O)cc2)CC1` (stereo unspecified), the inhibition is -1.73%.

In the case of `CCCc1ccc(OCCNC(=O)c2ccco2)cc1`, the inhibition was -0.541%.

For the compound `Cc1noc(C)c1CSCC(=O)Nc1nc2ccc(Oc3ccccc3)cc2s1`, the inhibition is 7.89%.

For the compound `CN(C)S(=O)(=O)c1cc(NC(=O)CN2C(=O)NC3(CCCc4ccccc43)C2=O)ccc1Cl` (stereo unspecified), the inhibition is -13.5%.

In the case of `CCOC(=O)CSc1nnc(-c2cccc(Br)c2)o1`, the inhibition is -6.07%.

`COCn1c(C(O)c2ccccc2)cc2ccccc21` (stereo unspecified): the inhibition was 12.5%.

`COc1ccc(S(=O)(=O)N2CCN(c3cnccn3)CC2)cc1`: the inhibition was 4.46%.

Turning to `Cc1ccc(S(=O)(=O)N2CCOCC2)cc1NC(=O)CSc1nnc(N)s1`, the inhibition was -5.72%.

For the compound `COc1ccc(/C=N/OCC(=O)N(Cc2ccccc2)c2ccccc2C(=O)O)cc1`, the inhibition was 6.96%.

Consider `O=C(COC(=O)/C=C/c1cccc(Cl)c1)NCc1cccs1`, for which the inhibition was 15%.

On to `Cc1ccccc1Nc1c([N+](=O)[O-])ccc2nonc12`, for which the inhibition is -0.26%.

`Clc1ccc(COn2c(-c3ccc(Cl)cc3Cl)nc3ncccc32)cc1`: the inhibition was 0.814%.

Take `Cc1cc(NC(=O)c2ccc(F)cc2)ccc1NC(=O)c1ccco1`: the inhibition was 64.1% (active).

`Cc1ccc(NC(=O)CSCC(=O)Nc2sccc2C#N)cc1`: the inhibition is 1.52%.

As for `Cc1nn(C(C)(C)C)c(OC(=O)CC(C)C)c1S(=O)(=O)c1ccccc1`, the inhibition was 4.96%.

With `CC(C)n1cnc2c(NCc3ccccc3)cc(N[C@@H](CO)Cc3ccccc3)cc21`, the inhibition is 35.9%.

As for `CCCS(=O)(=O)N1CCC(C(=O)NCCCN(C)Cc2ccccc2)CC1`, the inhibition is -8.04%.

Consider `COc1ccc(CNC(=O)Cc2ccc(-c3ccccc3)cc2)cc1OC`, for which the inhibition is -4.04%.

For the compound `Cc1ccc(C(=O)NNC(=O)c2ccc3c(c2)OCCO3)cc1`, the inhibition was 6.51%.

For `CCCc1cc(=O)oc2c(C)c(OCC(=O)Nc3ccccn3)ccc12`, the inhibition was 70.1% (active).

As to `Cc1ccc(S(=O)(=O)N2CCN(c3ncnc4ccccc34)CC2)cc1`, the inhibition was 0.743%.

Take `CCN(CC)C(=O)Cn1cc(S(=O)(=O)CC(=O)NCc2ccc3c(c2)OCO3)c2ccccc21`: the inhibition was -2.79%.

With `O=C(NCCCc1ccccc1)C1CCC(CNc2c(N3CCCCC3)c(=O)c2=O)CC1` (stereo unspecified), the inhibition is 3.15%.

With `COc1ccc(C(=O)Nc2ccc(C3(C#N)CCCC3)cc2)cc1OC`, the inhibition is 95.4% (active).

`Cc1nc2nc(CSc3nc4ccccc4s3)cc(=O)n2[nH]1`: the inhibition is -13.3%.

For the compound `CCC(C)Cn1c(O)cc2nn(-c3nc4ccccc4s3)c(=O)c-2c1C` (stereo unspecified), the inhibition is 8.83%.

Turning to `COc1cc(N=Cc2c(O)c3ccccc3oc2=O)c(OC)cc1Cl`, the inhibition was -0.159%.

Consider `O=C(Cn1c(=S)nc2ccccn21)N1CCc2ccccc2C1`, for which the inhibition was -0.589%.

As for `O=C(Oc1ccc([N+](=O)[O-])cc1)c1ccc2ccccc2n1`, the inhibition is -9.28%.

Regarding `O=C(c1cc(COc2c(F)cccc2F)on1)N1CCSCC1`, the inhibition was 0.456%.

Turning to `CC(=O)Nc1ccc(S(=O)(=O)NCC2CCC(C(=O)NCCc3ccccc3)CC2)cc1` (stereo unspecified), the inhibition is 2.3%.

As for `O=C(c1ccc2nc(N3CCOCC3)sc2c1)N1CCN(c2ccc(Cl)cc2)CC1`, the inhibition was 0.5%.

For `COC(=O)c1ccc(/C=C/c2c(-c3ccc(OC)cc3)sc3ccccc23)cc1`, the inhibition is 3.42%.

For the compound `Cc1cc(O)c(NC(=O)c2ccc(C)c([N+](=O)[O-])c2)cc1C`, the inhibition was -7.98%.

Consider `Cc1nc(N2CCCCC2)sc1C=O`, for which the inhibition was 11.3%.

Consider `COc1ccccc1N1CCN(C(=O)C(=O)N/N=C/c2ccccc2F)CC1`, for which the inhibition was -1.74%.

`Cc1nn(-c2ccccc2)c2c1c(C)c(CCC(=O)NCC1CCCO1)c(=O)n2C` (stereo unspecified): the inhibition was -0.922%.

Take `CN(CCO)c1ccc(/C=N/Nc2nncc3ccccc23)cc1`: the inhibition is 93% (active).

On to `Cc1cc(C)c(OCC(=O)N(Cc2cccs2)C2CCS(=O)(=O)C2)c(C)c1` (stereo unspecified), for which the inhibition is 0.829%.

`COc1ccc(OCC(O)CN(C)C(=O)C(C)Oc2ccccc2)cc1` (stereo unspecified): the inhibition was 11.8%.

`O=C(Nc1ccccc1)c1ccc2nsnc2c1`: the inhibition was 35.8%.

For the compound `O=C(Nc1ccc(Cl)cc1)/C(=C1\CCCN1)[N+](=O)[O-]`, the inhibition is 16.3%.

Consider `CCO/N=C(/C)c1c(O)cc(-c2ccccc2)n(-c2ccccc2)c1=O`, for which the inhibition is 0.576%.

In the case of `CN(Cc1ccccc1)C(=O)c1cccc(C(=O)N(C)Cc2ccccc2)c1`, the inhibition was 0.789%.

Take `Cc1noc(C)c1S(=O)(=O)N(C)C[C@H]1Oc2ccc(NC(=O)C3CC3)cc2C(=O)N([C@H](C)CO)C[C@@H]1C`: the inhibition was -0.149%.

For `CC1CN(/C=C/C(=O)C(F)(F)F)CC(C)O1` (stereo unspecified), the inhibition was 1.13%.

Consider `O=C(NCCc1ccccc1)C1CC1`, for which the inhibition is -1.24%.

In the case of `Cc1ccc(NC(=O)c2cccc(S(=O)(=O)N3CCCc4ccccc43)c2)nc1`, the inhibition is 5.31%.

For the compound `O=c1c2cc(-c3ccccc3)sc2nc2n1N=C(c1cccs1)CS2`, the inhibition was 74.3% (active).

Consider `C/C(=N\Nc1nc2ccccc2[nH]1)c1cccs1`, for which the inhibition is 65.2% (active).

Consider `COc1ccccc1-c1nnc(-c2ccc(F)cc2)o1`, for which the inhibition is 50.3% (active).

For `Cc1ccc2nc(N3CCN(C(=O)c4ccco4)CC3)sc2c1`, the inhibition is -7.97%.

On to `CCOc1ccc(S(=O)(=O)Nc2nc3cc(OC)ccc3s2)cc1`, for which the inhibition was 6.2%.

As to `CC(=O)Oc1ccc2c(=O)oc(-c3ccc([N+](=O)[O-])cc3)nc2c1`, the inhibition is 97.5% (active).

Turning to `CC(C)(C)SCCNC(=O)c1cccc([N+](=O)[O-])c1`, the inhibition was 0.866%.

Take `CCOc1ccc(-n2c(SCC(N)=O)nnc2-c2ccco2)cc1`: the inhibition is 6.82%.

For the compound `CN(C(=O)CSc1nncc2ccccc12)C1CCCCC1`, the inhibition is -7.84%.

As to `Fc1ccccc1-c1cc2cc3c(cc2cn1)OCO3`, the inhibition was 77.3% (active).
